Reference: PubChem BioAssay

tested on: XIP peptide (Xip251-270); test: small-molecule binders of XIP peptide, primary screen, biochemical, small-molecule microarray, fluorescence 635/667 nm, 0.5 µg/mL protein (AID 1183); settings: small-molecule microarray binding, fluorescence 635 nm; higher = more signal

SMILES	composite z-score
COCCOC(=O)N1C(=O)[C@@]2(c3ccccc31)[C@H](C(N)=O)[C@H]1C(=O)O[C@H](c3ccccc3)[C@H](c3ccccc3)N1[C@@H]2c1ccccc1OCCO	0.801
CN1C(=O)C2C=CC(C(O)c3ccc(I)cc3)N(NC(=O)OC(C)(C)C)C2C1=O (centres undefined)	0.575
C=CCC(OC(C)=O)[C@@H]1[C@@H](N(Cc2cc3ccccc3o2)C(=O)Cc2ccc(F)cc2)c2cc(OCCCO)ccc2N1C(=O)Cc1ccc(OC)cc1 (some centres undefined)	-0.0246
CN1C(=O)C2C=CC(C(O)C(c3ccccc3)c3ccccc3)N(NC(=O)OC(C)(C)C)C2C1=O (centres undefined)	0.752
COCCCNC(=O)[C@]1(CCC(=O)OC(C)(C)C)N=C(c2ccc(OCCCO)cc2)O[C@@H]1c1ccccc1N=[N+]=[N-]	0.764
O=C1O[C@@H](c2ccccc2)[C@@H](c2ccccc2)N2[C@@H](c3ccccc3OCCO)[C@]3(C(=O)Nc4ccc(C#CCCO)cc43)[C@@H](C(=O)O)[C@H]12	0.842
CN1C(=O)C2C(C1=O)C1C=C(CCCO)C2C(c2ccc(CN3CCCC3)cc2)N1C (centres undefined)	-0.598
COC(=O)[C@@]1(Cc2ccc(F)cc2)[C@@H]2C(=CC(=O)[C@H]2CC(=O)C(=O)N(C)C)CN1C(=O)c1ccccc1	0.472
[N-]=[N+]=NCc1ccccc1C[C@]1(C(=O)NCc2ccccc2)N=C(c2ccc(OCCCO)cc2)O[C@H]1c1ccccc1N=[N+]=[N-]	0.344
C=C(COC)/C(=C/C[C@H](OC(=O)c1ccncc1)c1ccc(CO)o1)c1cc(C(=O)OC)ccc1OC	0.483
CS(=O)(=O)CCOC(=O)C1=CC(CCCO)=CC(c2cccs2)N(Cc2cccc(OC(F)(F)F)c2)C=C1C(=O)OCCS(C)(=O)=O (centres undefined)	-0.0502
CCCNC(=O)[C@@H]1c2ccccc2C(=O)N(Cc2ccccc2Cl)[C@H]1c1ccc(CO)cc1	0.799
CCc1cccc(NC(=O)O[C@H]2[C@H](OC(=O)Nc3ccc4c(c3)OCO4)[C@@H](OC(=O)Nc3ccc4c(c3)OCO4)[C@@H](OC)O[C@@H]2CO)c1	-0.0177
COC(=O)[C@@]1(Cc2ccc(OC)cc2)[C@H]2c3cc(C(=O)N4CCCC4)n(Cc4cc(F)c(F)c(F)c4)c3C[C@H]2CN1C(=O)c1ccccc1	0.604
CN(C)C(=O)[C@@]1(Cc2ccccc2)N=C(c2ccc(OCCCO)cc2)O[C@H]1c1ccccc1CN=[N+]=[N-]	0.746
COc1ccc([Si](C)(C)[C@@H]2[C@@H](CCO)O[C@]3(C(=O)N(Cc4ccc(NC(C)=O)cc4)c4ccccc43)[C@H]2C)cc1	0.811
O=C1O[C@@H](c2ccccc2)[C@@H](c2ccccc2)N2[C@@H](c3ccc(O)cc3)[C@]3(C(=O)Nc4ccccc43)[C@@H](C(=O)O)[C@H]12	0.632
O=C1c2ccccc2[C@@]2(Cc3ccccc3N(C3CC3)C2=O)[C@H](c2ccc(CO)cc2)N1Cc1ccccc1C(F)(F)F	0.926
O[C@@H](Cc1ccccc1)[C@H]1C2C=CCCC(c3ccccc3)=C2CN1Cc1cccc(Cl)c1 (some centres undefined)	0.27
